Assay in all cases: DAPPL (digital affinity profiling via proximity ligation, sequencing); 10 mM Tris-HCl pH 7.5, 50 mM NaCl, 1 mM DTT, 4% glycerol, room temperature, 30 min; GST-TFs on glutathione beads, 16-mer random dsDNA library, 0.1% formaldehyde crosslink after washing; high values mean tight binding
The target in one experiment is T1, FEV (Homo sapiens, UniProt Q99581 1-238).
T1 sequence: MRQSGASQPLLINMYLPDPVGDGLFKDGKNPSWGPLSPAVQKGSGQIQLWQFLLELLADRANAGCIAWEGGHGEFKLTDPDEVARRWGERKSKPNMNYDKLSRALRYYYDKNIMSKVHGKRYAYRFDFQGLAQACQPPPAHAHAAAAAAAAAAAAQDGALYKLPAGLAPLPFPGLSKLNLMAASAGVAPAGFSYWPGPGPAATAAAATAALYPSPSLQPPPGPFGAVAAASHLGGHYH
Particulars: protein: recombinant; tags: N-terminal GST; dsDNA, one strand shown. The procedure, abridged:
(§1)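 Beads coated with glutathione captured GST-fused human transcription factors that had been expressed in yeast, and the factors were then given DNA barcodes and pooled with a tag-only sample. The pools were incubated with 200 nmole of a random double-stranded 16-mer DNA library in Tris/NaCl/DTT/glycerol buffer for 30 min at room temperature, washed, crosslinked with 0.1% formaldehyde and proximity-ligated with BsaI/T4 ligase at 37 °C for 1 h. PCR amplification and Illumina NextSeq500 sequencing came last. Binding signal is each hexamer's read frequency for a factor divided by its frequency for the tag-only sample.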

For another experiment, the target named is ETV5 (Homo sapiens, UniProt P41161 1-510). Particulars: protein: recombinant; tags: N-terminal GST; dsDNA, one strand shown. The procedure, abridged:
as §1

The target of the next experiment is HSF1 (Homo sapiens, UniProt Q00613 1-529). Particulars: protein: recombinant; tags: N-terminal GST; chain copies: 3; dsDNA, one strand shown. In a few lines:
as §1

A further experiment deals with T2, SPIC (Homo sapiens, UniProt Q8N5J4 1-248).
T2 sequence: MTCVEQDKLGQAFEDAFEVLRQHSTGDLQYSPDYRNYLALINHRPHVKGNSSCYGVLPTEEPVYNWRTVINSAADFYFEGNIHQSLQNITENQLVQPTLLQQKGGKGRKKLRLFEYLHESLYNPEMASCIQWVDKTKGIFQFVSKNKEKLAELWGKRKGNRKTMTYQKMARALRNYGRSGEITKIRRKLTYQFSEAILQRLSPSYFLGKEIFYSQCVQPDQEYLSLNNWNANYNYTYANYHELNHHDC
Particulars: protein: recombinant; tags: N-terminal GST; dsDNA, one strand shown. The procedure, abridged: as §1

For a further experiment, the target named is ELF4 (Homo sapiens, UniProt Q99607 1-663). Particulars: protein: recombinant; tags: N-terminal GST; dsDNA, one strand shown. In a few lines: as §1
Sequence of ELF4 (Q99607 whole entry): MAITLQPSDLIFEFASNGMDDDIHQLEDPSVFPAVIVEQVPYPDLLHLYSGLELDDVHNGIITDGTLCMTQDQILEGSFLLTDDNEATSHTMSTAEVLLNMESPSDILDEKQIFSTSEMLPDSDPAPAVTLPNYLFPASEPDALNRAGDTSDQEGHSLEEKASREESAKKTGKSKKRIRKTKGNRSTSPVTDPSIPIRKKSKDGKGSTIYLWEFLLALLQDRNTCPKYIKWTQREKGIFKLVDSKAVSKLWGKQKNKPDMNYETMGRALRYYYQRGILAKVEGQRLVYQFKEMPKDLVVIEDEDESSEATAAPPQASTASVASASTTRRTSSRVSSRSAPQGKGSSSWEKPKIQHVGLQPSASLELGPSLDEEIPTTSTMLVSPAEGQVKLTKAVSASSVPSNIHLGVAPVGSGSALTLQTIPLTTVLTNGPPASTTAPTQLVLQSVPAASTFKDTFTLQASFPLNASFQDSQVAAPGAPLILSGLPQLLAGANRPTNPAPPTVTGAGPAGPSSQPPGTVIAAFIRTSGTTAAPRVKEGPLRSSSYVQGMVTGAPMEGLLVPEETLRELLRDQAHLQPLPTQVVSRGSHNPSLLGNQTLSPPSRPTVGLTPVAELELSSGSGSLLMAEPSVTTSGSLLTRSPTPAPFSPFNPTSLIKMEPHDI
The target of another experiment is T3, ELK4 (Homo sapiens, UniProt P28324-2 1-405).
T3 sequence: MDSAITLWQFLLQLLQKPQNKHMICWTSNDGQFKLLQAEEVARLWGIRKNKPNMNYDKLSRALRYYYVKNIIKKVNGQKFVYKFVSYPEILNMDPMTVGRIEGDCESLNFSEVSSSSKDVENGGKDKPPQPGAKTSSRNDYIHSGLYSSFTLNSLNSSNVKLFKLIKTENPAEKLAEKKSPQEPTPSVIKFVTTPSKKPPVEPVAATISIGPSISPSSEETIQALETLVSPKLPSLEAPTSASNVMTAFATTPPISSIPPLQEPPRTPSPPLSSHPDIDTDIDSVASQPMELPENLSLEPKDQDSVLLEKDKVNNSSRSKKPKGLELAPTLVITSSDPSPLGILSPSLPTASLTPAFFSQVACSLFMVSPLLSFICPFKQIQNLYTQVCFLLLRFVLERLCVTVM
To be noted: protein: recombinant; tags: N-terminal GST; dsDNA, one strand shown. In a few lines:
as §1

For a further experiment, the target named is T4, ETV2 (Homo sapiens, UniProt O00321 1-342).
T4 sequence: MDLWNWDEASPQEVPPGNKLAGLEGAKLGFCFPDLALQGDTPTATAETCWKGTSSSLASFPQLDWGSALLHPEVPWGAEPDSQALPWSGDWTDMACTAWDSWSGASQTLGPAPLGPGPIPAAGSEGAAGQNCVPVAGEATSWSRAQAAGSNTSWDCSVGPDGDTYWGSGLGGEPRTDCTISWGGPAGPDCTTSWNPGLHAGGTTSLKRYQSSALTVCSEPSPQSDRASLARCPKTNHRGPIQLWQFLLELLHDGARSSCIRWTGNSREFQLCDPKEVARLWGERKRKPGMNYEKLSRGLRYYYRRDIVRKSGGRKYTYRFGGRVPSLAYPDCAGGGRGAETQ
Particulars: protein: recombinant; tags: N-terminal GST; dsDNA, one strand shown. The procedure, abridged:
as §1

The target of a further experiment is T5, ELF3 (Homo sapiens, UniProt P78545 1-371).
T5 sequence: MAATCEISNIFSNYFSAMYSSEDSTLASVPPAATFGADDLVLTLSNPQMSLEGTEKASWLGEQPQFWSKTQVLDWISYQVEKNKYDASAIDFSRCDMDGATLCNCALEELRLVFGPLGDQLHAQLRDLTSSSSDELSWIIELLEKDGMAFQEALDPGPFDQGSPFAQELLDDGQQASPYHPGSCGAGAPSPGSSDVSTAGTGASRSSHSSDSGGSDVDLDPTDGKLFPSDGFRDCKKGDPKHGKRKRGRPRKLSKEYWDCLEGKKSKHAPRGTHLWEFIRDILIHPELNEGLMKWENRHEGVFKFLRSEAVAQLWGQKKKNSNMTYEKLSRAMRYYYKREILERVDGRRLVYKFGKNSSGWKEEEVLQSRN
Particulars: protein: recombinant; tags: N-terminal GST; dsDNA, one strand shown. The procedure, abridged:
as §1

The next experiment deals with CRX (Homo sapiens, UniProt O43186 1-299). Particulars: protein: recombinant; tags: N-terminal GST; dsDNA, one strand shown. In a few lines: as §1
Sequence of CRX (O43186 whole entry): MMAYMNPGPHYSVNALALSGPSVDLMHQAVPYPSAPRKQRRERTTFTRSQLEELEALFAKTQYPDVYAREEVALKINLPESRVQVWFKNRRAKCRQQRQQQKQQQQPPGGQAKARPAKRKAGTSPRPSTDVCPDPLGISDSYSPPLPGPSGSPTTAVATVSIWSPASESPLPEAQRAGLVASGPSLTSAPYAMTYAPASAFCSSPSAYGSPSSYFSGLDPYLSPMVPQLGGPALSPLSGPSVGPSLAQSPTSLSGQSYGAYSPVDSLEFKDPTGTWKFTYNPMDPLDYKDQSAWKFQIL
For the next experiment, the target named is ETV1 (Homo sapiens, UniProt P50549 1-477). To be noted: protein: recombinant; tags: N-terminal GST; dsDNA, one strand shown. In a few lines:
as §1

Sequence of ETV5 (P41161 whole entry): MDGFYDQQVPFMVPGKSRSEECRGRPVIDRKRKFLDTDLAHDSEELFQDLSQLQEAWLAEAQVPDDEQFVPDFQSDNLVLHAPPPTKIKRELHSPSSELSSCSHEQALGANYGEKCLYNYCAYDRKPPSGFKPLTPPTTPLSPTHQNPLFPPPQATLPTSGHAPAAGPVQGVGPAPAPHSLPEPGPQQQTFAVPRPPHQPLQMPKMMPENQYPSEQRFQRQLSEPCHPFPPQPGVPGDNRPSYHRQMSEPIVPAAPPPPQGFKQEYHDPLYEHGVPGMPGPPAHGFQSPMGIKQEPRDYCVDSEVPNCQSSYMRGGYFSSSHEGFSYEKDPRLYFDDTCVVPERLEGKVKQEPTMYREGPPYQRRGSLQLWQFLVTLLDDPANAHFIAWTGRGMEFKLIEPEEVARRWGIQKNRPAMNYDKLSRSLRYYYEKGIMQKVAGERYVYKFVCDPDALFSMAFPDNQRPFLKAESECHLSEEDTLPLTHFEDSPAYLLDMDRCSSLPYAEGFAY
Sequence of ETV1 (P50549 whole entry): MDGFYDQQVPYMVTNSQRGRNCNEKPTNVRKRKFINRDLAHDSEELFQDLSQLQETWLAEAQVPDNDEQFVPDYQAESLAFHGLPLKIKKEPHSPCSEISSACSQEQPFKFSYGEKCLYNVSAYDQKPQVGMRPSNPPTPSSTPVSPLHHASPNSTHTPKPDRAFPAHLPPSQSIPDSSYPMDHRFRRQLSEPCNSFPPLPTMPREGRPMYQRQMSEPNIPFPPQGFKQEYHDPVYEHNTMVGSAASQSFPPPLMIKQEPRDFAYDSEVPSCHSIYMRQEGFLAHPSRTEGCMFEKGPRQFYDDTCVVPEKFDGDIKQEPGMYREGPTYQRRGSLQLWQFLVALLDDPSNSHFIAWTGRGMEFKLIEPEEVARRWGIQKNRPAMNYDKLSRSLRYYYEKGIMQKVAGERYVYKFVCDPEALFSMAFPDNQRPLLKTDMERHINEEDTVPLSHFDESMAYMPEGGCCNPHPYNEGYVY
Sequence of HSF1 (Q00613 whole entry): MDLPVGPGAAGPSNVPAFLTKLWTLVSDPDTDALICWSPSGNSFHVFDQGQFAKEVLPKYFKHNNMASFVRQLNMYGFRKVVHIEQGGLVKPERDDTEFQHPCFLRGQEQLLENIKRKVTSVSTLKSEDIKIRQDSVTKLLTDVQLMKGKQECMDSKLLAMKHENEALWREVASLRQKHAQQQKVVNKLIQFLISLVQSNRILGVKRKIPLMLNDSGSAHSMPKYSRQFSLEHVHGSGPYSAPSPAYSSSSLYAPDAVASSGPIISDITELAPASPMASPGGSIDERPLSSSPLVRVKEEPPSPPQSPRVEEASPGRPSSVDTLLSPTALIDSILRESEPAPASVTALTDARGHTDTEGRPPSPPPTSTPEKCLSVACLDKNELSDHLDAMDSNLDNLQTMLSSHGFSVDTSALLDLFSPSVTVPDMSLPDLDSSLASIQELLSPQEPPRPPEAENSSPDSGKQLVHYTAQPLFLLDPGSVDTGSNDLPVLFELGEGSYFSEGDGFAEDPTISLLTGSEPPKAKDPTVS

On to TGCTGG, for which the binding signal with FEV is 1.09 fold enrichment (6-mer frequency, TF over GST control); in the experiment with ETV5, 1.04 fold enrichment (6-mer frequency, TF over GST control); with HSF1 it was 1.43 fold enrichment (6-mer frequency, TF over GST control); in the experiment with SPIC, 1.06 fold enrichment (6-mer frequency, TF over GST control); with ELF4 it was 1.12 fold enrichment (6-mer frequency, TF over GST control); in the experiment with ELK4, 1.27 fold enrichment (6-mer frequency, TF over GST control). Besides, the binding signal with ETV2 was 1.22 fold enrichment (6-mer frequency, TF over GST control); with ELF3, 1.02 fold enrichment (6-mer frequency, TF over GST control); with CRX it was 1.03 fold enrichment (6-mer frequency, TF over GST control); with ETV1, 1.08 fold enrichment (6-mer frequency, TF over GST control).
Turning to GCTTCC, the binding signal in the experiment with FEV was 4.3 fold enrichment (6-mer frequency, TF over GST control); with ETV5, 3.97 fold enrichment (6-mer frequency, TF over GST control); with HSF1 it was 1.47 fold enrichment (6-mer frequency, TF over GST control); with SPIC it was 3.3 fold enrichment (6-mer frequency, TF over GST control); with ELF4, 3.18 fold enrichment (6-mer frequency, TF over GST control); with ELK4 it was 2.98 fold enrichment (6-mer frequency, TF over GST control). The binding signal with ETV2 is 3.44 fold enrichment (6-mer frequency, TF over GST control); with ELF3 it was 3.14 fold enrichment (6-mer frequency, TF over GST control); with CRX, 1.19 fold enrichment (6-mer frequency, TF over GST control); with ETV1, 3.62 fold enrichment (6-mer frequency, TF over GST control).
Take AAGAAA: the binding signal is 1.15 fold enrichment (6-mer frequency, TF over GST control) with FEV; 1.19 fold enrichment (6-mer frequency, TF over GST control) with ETV5; 1.75 fold enrichment (6-mer frequency, TF over GST control) in the experiment with HSF1; 1.19 fold enrichment (6-mer frequency, TF over GST control) in the experiment with SPIC; 1.19 fold enrichment (6-mer frequency, TF over GST control) in the experiment with ELF4; 1.18 fold enrichment (6-mer frequency, TF over GST control) in the experiment with ELK4. Also, the binding signal is 1.18 fold enrichment (6-mer frequency, TF over GST control) with ETV2; 1.23 fold enrichment (6-mer frequency, TF over GST control) with ELF3; 1.29 fold enrichment (6-mer frequency, TF over GST control) with CRX; 1.2 fold enrichment (6-mer frequency, TF over GST control) with ETV1.
With ACCTTT, the binding signal in the experiment with FEV was 1.45 fold enrichment (6-mer frequency, TF over GST control); in the experiment with ETV5, 1.36 fold enrichment (6-mer frequency, TF over GST control); in the experiment with HSF1 it was 1.36 fold enrichment (6-mer frequency, TF over GST control); with SPIC it was 1.58 fold enrichment (6-mer frequency, TF over GST control); in the experiment with ELF4 it was 1.42 fold enrichment (6-mer frequency, TF over GST control); in the experiment with ELK4, 1.49 fold enrichment (6-mer frequency, TF over GST control). Besides, the binding signal with ETV2 is 1.31 fold enrichment (6-mer frequency, TF over GST control); with ELF3, 1.32 fold enrichment (6-mer frequency, TF over GST control); with CRX, 1.3 fold enrichment (6-mer frequency, TF over GST control); with ETV1 it was 1.43 fold enrichment (6-mer frequency, TF over GST control).
On to ATTCGT, for which the binding signal was 1.12 fold enrichment (6-mer frequency, TF over GST control) with FEV; 1.19 fold enrichment (6-mer frequency, TF over GST control) in the experiment with ETV5; 1.27 fold enrichment (6-mer frequency, TF over GST control) with HSF1; 1.25 fold enrichment (6-mer frequency, TF over GST control) with SPIC; 1.24 fold enrichment (6-mer frequency, TF over GST control) with ELF4; 1.11 fold enrichment (6-mer frequency, TF over GST control) with ELK4. For the same sequence, the binding signal with ETV2 is 1.16 fold enrichment (6-mer frequency, TF over GST control); with ELF3, 1.37 fold enrichment (6-mer frequency, TF over GST control); with CRX, 1.28 fold enrichment (6-mer frequency, TF over GST control); with ETV1 it was 1.14 fold enrichment (6-mer frequency, TF over GST control).
Consider TTCTAG, for which the binding signal in the experiment with FEV was 1.15 fold enrichment (6-mer frequency, TF over GST control); with ETV5, 1.11 fold enrichment (6-mer frequency, TF over GST control); with HSF1, 7.56 fold enrichment (6-mer frequency, TF over GST control); with SPIC, 1.29 fold enrichment (6-mer frequency, TF over GST control); with ELF4, 1.22 fold enrichment (6-mer frequency, TF over GST control); with ELK4, 1.22 fold enrichment (6-mer frequency, TF over GST control). The binding signal is 1.18 fold enrichment (6-mer frequency, TF over GST control) in the experiment with ETV2; 1.42 fold enrichment (6-mer frequency, TF over GST control) with ELF3; 2.67 fold enrichment (6-mer frequency, TF over GST control) in the experiment with CRX; 1.2 fold enrichment (6-mer frequency, TF over GST control) in the experiment with ETV1.
TCAACC: the binding signal in the experiment with FEV is 1.19 fold enrichment (6-mer frequency, TF over GST control); with ETV5 it was 1.22 fold enrichment (6-mer frequency, TF over GST control); in the experiment with HSF1, 1.03 fold enrichment (6-mer frequency, TF over GST control); with SPIC, 1.07 fold enrichment (6-mer frequency, TF over GST control); in the experiment with ELF4, 1.19 fold enrichment (6-mer frequency, TF over GST control); with ELK4 it was 1.16 fold enrichment (6-mer frequency, TF over GST control). For the same sequence, the binding signal in the experiment with ETV2 is 1.3 fold enrichment (6-mer frequency, TF over GST control); with ELF3 it was 1.16 fold enrichment (6-mer frequency, TF over GST control); with CRX, 1.09 fold enrichment (6-mer frequency, TF over GST control); with ETV1, 1.23 fold enrichment (6-mer frequency, TF over GST control).
Turning to TAATGC, the binding signal with FEV is 1.17 fold enrichment (6-mer frequency, TF over GST control); with ETV5 it was 1.16 fold enrichment (6-mer frequency, TF over GST control); in the experiment with HSF1 it was 1.63 fold enrichment (6-mer frequency, TF over GST control); in the experiment with SPIC it was 1.21 fold enrichment (6-mer frequency, TF over GST control); with ELF4 it was 1.28 fold enrichment (6-mer frequency, TF over GST control); with ELK4, 1.23 fold enrichment (6-mer frequency, TF over GST control). The binding signal is 1.29 fold enrichment (6-mer frequency, TF over GST control) in the experiment with ETV2; 1.23 fold enrichment (6-mer frequency, TF over GST control) with ELF3; 2.32 fold enrichment (6-mer frequency, TF over GST control) with CRX; 1.28 fold enrichment (6-mer frequency, TF over GST control) with ETV1.

Values taken from article PMC7862700, “An all-to-all approach to the identification of sequence-specific readers for epigenetic DNA modifications on cytosine”.
